# Source: PubChem BioAssay (NCATS)
# Records with an inconclusive call do not appear. The source made the active and inactive calls. The call rests on the fitted dose curve; in most records, active means well fitted inhibition curve with a large enough effect; inconclusive means small, poorly fitted or top-dose-only effect; inactive means flat fitted curve, though single readings scatter.
# Test system: NIH3T3
# Test: qHTS assay to identify novel small-molecules to repurpose for Merkel cell carcinoma treatment (AID 1296009); further: nearly all actives have a fitted effect of over 60% in size
# Settings: MCC and control cell lines, CellTiter-Glo viability, 72 h; at 44.8 µM (top of the series) unless noted
# How it was run: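 qHTS format: cells treated with library compounds in DMSO across 8 (NPC) or 11 (MIPE) concentrations. Readout after 72 hr at 37 degree celsius was CellTiter-Glo luminescence.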
row,Compound,outcome
1,CCn1c2ccccc2c2cc(CNC)ccc21,inactive
2,O=S(=O)(NC1CCNCC1)c1cc(S(=O)(=O)c2ccccc2)ccc1C(F)(F)F,inactive
3,CC1CCC2(C(=O)OC3OC(CO)C(O)C(O)C3O)CCC3(C)C(=CCC4C5(C)CC(O)C(O)C(C)(C(=O)O)C5CCC43C)C2C1(C)O (stereo unspecified),inactive [at 17.4 µM]
4,Cc1nnc(C(C)C)n1C1CC2CCC(C1)N2CC[C@H](NC(=O)C1CCC(F)(F)CC1)c1ccccc1 (stereo partly specified),inactive
5,Cc1nn(C)c2c1C(c1ccc(C(F)(F)F)cc1)C(C#N)=C(N)O2 (stereo unspecified),inactive
6,CC(=O)[C@@H]1CC[C@]2(C(=O)O)CC[C@]3(C)C(CCC4[C@@]5(C)CC[C@H](O)C(C)(C)C5CC[C@]43C)C12 (stereo partly specified),inactive [at 17.4 µM]
7,COc1cc(/C=C/C(=O)OC(C)(C)C(OC2OC(CO)C(O)C(O)C2O)C(=O)OCc2ccc(OC3OC(CO)C(O)C(O)C3O)cc2)ccc1O (stereo unspecified),inactive [at 17.4 µM]
8,Cc1cn2c(N)c(Cl)cc(C(=O)NCC3CCN(CC(C)C)CC3)c2n1,inactive
9,OC[C@H]1O[C@@H](Oc2cc(O)cc(/C=C/c3ccc(O)cc3)c2)[C@H](O)[C@@H](O)[C@@H]1O,inactive
10,CC(C)=CCC[C@](C)(O[C@@H]1O[C@H](CO[C@@H]2OC[C@@H](O)[C@H](O)[C@H]2O)[C@@H](O)[C@H](O)[C@H]1O)[C@H]1CC[C@]2(C)[C@@H]1[C@H](O)C[C@@H]1[C@@]3(C)CC[C@H](O[C@@H]4O[C@H](CO)[C@@H](O)[C@H](O)[C@H]4O[C@@H]4O[C@H](CO)[C@@H](O)[C@H](O)[C@H]4O)C(C)(C)[C@@H]3CC[C@]12C,inactive [at 17.4 µM]
11,COc1ccc2c(c1)OC[C@]1(O)c3cc4c(cc3O[C@H]21)OCO4,inactive
12,COC1=CC(=O)O[C@@H](/C=C/c2ccccc2)[C@@H]1O,inactive
13,CCOC(=O)N1CCC(NCCNC(=O)c2ccccc2C)CC1,inactive
14,C=C[C@@]1(C)CC(=O)C2[C@](C)(O1)[C@@H](OC(C)=O)[C@@H](O)[C@H]1C(C)(C)CCC[C@]21C (stereo partly specified),inactive [at 9.27 µM]
15,O=C1N(CC2CCCCN2)CCN1c1ccccc1 (stereo unspecified),inactive
16,COc1cc(C(C)=O)ccc1O[C@@H]1O[C@H](CO[C@@H]2O[C@@H](C)[C@H](O)[C@@H](O)[C@H]2O)[C@@H](O)[C@H](O)[C@H]1O,inactive [at 17.4 µM]
17,COC(=O)[C@@]1(O)C=CC[C@@H]2[C@@]3(C)C[C@@H](c4ccoc4)OC(=O)[C@H]3CC[C@]21C,inactive
18,COc1ccc(C(=O)O[C@H]2CC(C)=CC[C@@]3(C)[C@@H](OC(C)=O)C[C@@](O)(C(C)C)[C@H]23)cc1,inactive [at 17.4 µM]
19,CC1(C)CC(=O)N(CCCCN2CCN(c3ncccn3)CC2)C(=O)C1,inactive
20,C=C1CC[C@H]2[C@@](C)(CCC(O)[C@@]2(C)CO)[C@@H]1C/C=C(/C(=O)O)C(O)CO (stereo partly specified),inactive
21,COc1cc(/C=C/C(=O)OC2CC(C)=C(C(=O)O)/C2=C/CO[C@@H]2O[C@H](CO)[C@@H](O)[C@H](O)[C@H]2O)ccc1O (stereo partly specified),inactive [at 17.4 µM]
22,CC(=O)OCC1=C[C@H](O)[C@@H]2C(C(=O)O)=CO[C@@H](O[C@@H]3O[C@H](CO)[C@@H](O)[C@H](O)[C@H]3O)[C@H]12,inactive [at 17.4 µM]
23,C=CC(C)(C)O[C@@H]1O[C@H](CO[C@@H]2OC[C@](O)(CO)[C@H]2O)[C@@H](O)[C@H](O)[C@H]1O,inactive
24,COC(=O)[C@@H]1C2CC3c4[nH]c5ccccc5c4CCN3CC2CC[C@@H]1O (stereo partly specified),inactive
25,FC(F)(F)c1cc(C(F)(F)F)c2ccc3nc(-c4nnco4)cn3c2n1,inactive
26,COC(=O)C1=COC(OC2OC(CO)C(O)C(O)C2O)C2C1CC(OC(=O)C(O)CC(=O)O)C2C (stereo unspecified),inactive [at 17.4 µM]
